Sampled rows, rich in hits. Any-hit rate of the full collection: about 4.2%.
GDH-TPI counter-1: GDH-TPI coupled enzyme inhibition counter-screen; inhibition, % at 4.8 µM; AID 588335; 360,000 tested, 1.2% active; GDH-TPI coupled enzyme counterscreen, NADH absorbance; in the data active means inhibition above about 30%
CCHF vOTU inh: CCHFV vOTU protease inhibition. AID 651958. Pep-AMC fluorescence. 370,000 tested, 0.55% active. inhibition, % at 11.5 µM; in the data active means inhibition above about 30%
Mtb betalactam: beta-lactam sensitization of Mtb H37Rv. 330,000 tested, 0.27% active. M. tuberculosis H37Rv growth with meropenem, percent inhibition. inhibition, % at 25 µM; call rule not given here;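 further: growth measured after seven days incubation then overnight dye step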
FBA Mtb inh: Mtb fructose-bisphosphate aldolase inhibition. purified M. tuberculosis FBA, fluorescence read-out. inhibition, % at 1 µM. 360,000 tested, 2.3% active
Target sequence (P9WQA3 whole entry, looked up): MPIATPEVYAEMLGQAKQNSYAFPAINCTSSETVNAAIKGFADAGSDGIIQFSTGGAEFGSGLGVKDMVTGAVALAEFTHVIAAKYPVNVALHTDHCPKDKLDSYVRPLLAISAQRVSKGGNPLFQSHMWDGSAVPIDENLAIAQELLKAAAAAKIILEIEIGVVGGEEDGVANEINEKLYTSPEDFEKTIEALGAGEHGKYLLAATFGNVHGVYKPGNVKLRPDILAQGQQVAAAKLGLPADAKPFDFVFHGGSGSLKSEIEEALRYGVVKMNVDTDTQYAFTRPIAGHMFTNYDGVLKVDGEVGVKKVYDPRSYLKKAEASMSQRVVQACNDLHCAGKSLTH
RecA intein inh: blocks M. tuberculosis RecA intein splicing; cell-free RecA intein splicing, fluorescence; inhibition, % (test concentration not listed); AID 2221; 290,000 tested, 0.75% active; P9WHJ3; in the data active means inhibition above about 30%
Mtb FBA inh conf: Mtb FBA inhibition, confirmed; 5,600 tested, 78% active; AID 651616; shares compounds with FBA Mtb inh; inhibition, % at 1 µM; purified M. tuberculosis FBA, fluorescence read-out
GDH-TPI counter-2: inhibits GDH-TPI coupling enzymes, flagging Mtb FBA hits; inhibition, % at 1 µM; 5,600 tested, 81% active; shares compounds with FBA Mtb inh; GDH-TPI coupled enzyme counterscreen, fluorescence; AID 652141; in the data active means inhibition above about 10%
Of the large screens only hits and unclear results are named; the others gave an inactive call (follow-up assays come after a bar, where shown). Unless noted, no stated cut-off is given here; in the data, active means inhibition above about 27%; inactive means the rest.

Cc1ccc(-c2cc(C(=O)N3CCCC(C(F)(F)F)C3)c3ccccc3n2)o1 (stereo not given)	FBA Mtb inh 87 | Mtb FBA inh conf 161 | GDH-TPI counter-2 90
O=C(NCCc1ccccc1)OCc1cn(-c2ccc(F)cc2)nn1	none (no result: GDH-TPI counter-1, Mtb betalactam, FBA Mtb inh, RecA intein inh)
O=C(OCC(=O)N1CCC(Cc2ccccc2)CC1)c1ccccc1NCCO	FBA Mtb inh 80 | Mtb FBA inh conf 47 | GDH-TPI counter-2 29
COc1ccc(Oc2c(C)oc3c(CN4CCOCC4)c(O)ccc3c2=O)cc1	none
Cn1ccc2c(-c3ccc4c(c3)OCCO4)cc3c(c21)C1CCC3O1 (stereo not given)	FBA Mtb inh 109 (no result: GDH-TPI counter-1, Mtb betalactam, RecA intein inh) | Mtb FBA inh conf inactive | GDH-TPI counter-2 inactive
COC(=O)[C@]12C[C@H](CC(=O)N3CCCC3)C(=O)N(CCC3=CCCCC3)C1=C[C@H](C1CCCC1)O[C@@H]2C	none (no result: GDH-TPI counter-1, Mtb betalactam, FBA Mtb inh, RecA intein inh)
CC1=C(C#N)C(C)C2=C(CC(C)(C)CC2=O)N1 (stereo not given)	FBA Mtb inh 57 | Mtb FBA inh conf 71 | GDH-TPI counter-2 65
COc1ccc(-c2cc3nc(-c4ccccc4)cc(N4CCCC(O)C4)n3n2)cc1 (stereo not given)	FBA Mtb inh 79 | Mtb FBA inh conf inactive | GDH-TPI counter-2 inactive
COC(=O)c1ccc(C(=O)OC)c(NC(=S)N2CCCCC2C)c1 (stereo not given)	FBA Mtb inh 100 | Mtb FBA inh conf 60 | GDH-TPI counter-2 59
COc1cc(C=Nc2ccccc2C(=O)Nc2ccccc2)cc(OC)c1OC	FBA Mtb inh 50.7 | Mtb FBA inh conf active | GDH-TPI counter-2 active
Cc1c(C(=O)Nc2ccc(F)cc2)c2ccccn2c1CCc1ccncc1	FBA Mtb inh 32 | Mtb FBA inh conf active | GDH-TPI counter-2 active
COC(=O)c1cc2c(c3c4cc(F)ccc4n(S(=O)(=O)c4ccc(C)cc4)c13)C(=O)N(c1ccc(OC)cc1)C2	none (no result: GDH-TPI counter-1, Mtb betalactam, FBA Mtb inh, RecA intein inh)
CC(Oc1ccc2c3c(c(=O)oc2c1)CCCC3)C(=O)NCC(O)c1ccccc1 (stereo not given)	FBA Mtb inh 50.4 | Mtb FBA inh conf 165.4 | GDH-TPI counter-2 117.3
COc1cc(OC)c2c(O)c3c(=O)cc(C)oc3c(-c3c(OC)cc4cc5c(c(O)c4c3O)C(=O)CC(C)(O)O5)c2c1 (stereo not given)	none (no result: GDH-TPI counter-1, Mtb betalactam, FBA Mtb inh, RecA intein inh)
COC(=O)N/N=C/c1ccc(OC(=O)/C=C/c2ccco2)cc1	none
CC(=O)Oc1ccc2c(C)c(CC(=O)N3CCN(C(=O)C4COc5ccccc5O4)CC3)c(=O)oc2c1C (stereo not given)	FBA Mtb inh 43.6 | Mtb FBA inh conf inactive | GDH-TPI counter-2 inactive
Cc1ccc(OCC(=O)Oc2ccc(C(C)C)cc2)cc1	FBA Mtb inh 30 | Mtb FBA inh conf 183 | GDH-TPI counter-2 130
COc1ccc(C2Nc3ccccc3C(=O)N2NC(C)=O)cc1OC (stereo not given)	FBA Mtb inh 36 | Mtb FBA inh conf 36 | GDH-TPI counter-2 26
CCCCNc1c(-c2ccc(OC)c(Sc3ccc(OC)cc3)c2)nc2cnccn12	none (no result: RecA intein inh)
COCCCNC(=O)/C(C#N)=C/c1c(N2CCN(C)CC2)nc2c(C)cccn2c1=O	FBA Mtb inh 92 | Mtb FBA inh conf 56 | GDH-TPI counter-2 44
COc1ccccc1-c1nnc(N)s1	FBA Mtb inh 46 | Mtb FBA inh conf 86 | GDH-TPI counter-2 76
CCN(C(=O)COC(=O)c1nccnc1N)c1cccc2ccccc12	FBA Mtb inh 63 (no result: RecA intein inh) | Mtb FBA inh conf 109 | GDH-TPI counter-2 80
CN(c1cccc(Cl)c1)S(=O)(=O)c1cccc(C(=O)NN2CCOCC2)c1	none (no result: RecA intein inh)
CC(C)CC(=O)N1CCc2cc(S(=O)(=O)N(C)Cc3ccco3)ccc21	none (no result: GDH-TPI counter-1, Mtb betalactam, FBA Mtb inh, RecA intein inh)
COc1c2ccoc2nc2c(OC)cccc12	FBA Mtb inh 55 | Mtb FBA inh conf 113 | GDH-TPI counter-2 97
COC1=C[C@H](C(=O)N[C@H]2CCCC[C@@H]2NC(C)=O)[C@@]2(C)Cc3ccccc3[C@H]2CC1=O	none (no result: GDH-TPI counter-1, Mtb betalactam, FBA Mtb inh, RecA intein inh)
COc1ccccc1-c1c(C#N)c(N)nc2c1CCc1ccccc1-2	FBA Mtb inh 42.0 | Mtb FBA inh conf active | GDH-TPI counter-2 active
CCCCC[C@@H]1C=C(C(=O)O)[C@H](c2ccc(C)cc2)N1S(=O)(=O)c1ccc(C)cc1	none (no result: RecA intein inh)
COC(=O)C1CN(Cc2ccc(F)cc2)CCS(=O)(=O)N1Cc1ccc(F)cc1 (stereo not given)	none (no result: GDH-TPI counter-1, Mtb betalactam, FBA Mtb inh, RecA intein inh)
O=C(N/N=C/c1ccc(Cl)cc1Cl)c1ccc(-n2cnnn2)cc1	none (no result: RecA intein inh)
C[C@H]1CCCN1c1cccc2c1S(=O)(=O)N1CC[C@H](C1)O2	none (no result: GDH-TPI counter-1, Mtb betalactam, FBA Mtb inh, RecA intein inh)
Cc1cccc(NC(=O)N2CCC(N(C)CCC(C)C)CC2)c1	none (no result: GDH-TPI counter-1, Mtb betalactam, FBA Mtb inh, RecA intein inh)
CCc1ccc(CCNC(=O)OCCCN2CCC3(CCC(c4ccccc4)CC3)C2=O)cc1 (stereo not given)	none (no result: GDH-TPI counter-1, Mtb betalactam, FBA Mtb inh, RecA intein inh)
NC(=O)COC(=O)c1ccc(Cl)c(S(=O)(=O)N(Cc2ccccc2)c2ccc(Cl)cc2)c1	none
CC(=O)c1cc(-c2ccc(-c3cc(C(=O)O)c4ccccc4n3)cc2)c(=O)n2c1CCC2	none (no result: GDH-TPI counter-1, Mtb betalactam, FBA Mtb inh, RecA intein inh)
CC(C)(C)c1cnnn1-c1ccc(C=O)cc1	none
CC(=O)CC[C@@H]1CC[C@]2(CCCN(C(=O)c3ccno3)C2)O1	none (no result: GDH-TPI counter-1, Mtb betalactam, FBA Mtb inh, RecA intein inh)
COC(=O)c1sc(-c2ccccc2)cc1NC(C)=O	none
COC(=O)c1nnn(-c2ccc(F)c(Cl)c2)c1C(=O)OC	none
Cc1cc(NS(=O)(=O)c2ccc(NC(=O)CSc3nnc(-c4ccccn4)n3Cc3ccco3)cc2)nc(C)n1	none (no result: GDH-TPI counter-1, Mtb betalactam, FBA Mtb inh, RecA intein inh)
O=C(NC1CC1)c1cc2ccccc2o1	none
COc1ccc2oc(C(=O)OCC(=O)N3CCCC(C)C3)c(C)c2c1 (stereo not given)	FBA Mtb inh 63 | Mtb FBA inh conf 61 | GDH-TPI counter-2 55
COc1ccc(Cn2ccc3ccc(-c4ccc5ccn(Cc6ccccc6)c5c4)cc32)cc1	none (no result: GDH-TPI counter-1, Mtb betalactam, FBA Mtb inh, RecA intein inh)
NS(=O)(=O)c1ccc(CCNC(=O)c2ccc3c(c2)N(Cc2ccccc2)CCS3)cc1	FBA Mtb inh 67.9 | Mtb FBA inh conf inactive | GDH-TPI counter-2 inactive
O=C(CSc1ccc2nc(-c3ccccc3)cn2n1)NCC1CCCO1 (stereo not given)	FBA Mtb inh 111 | Mtb FBA inh conf active | GDH-TPI counter-2 active
O=C(CN1C(=O)C2C3C=CC(C3)C2C1=O)Nc1ccc2nccnc2c1 (stereo not given)	FBA Mtb inh 27 | Mtb FBA inh conf active | GDH-TPI counter-2 active
CCc1cc(=O)oc2cc(C)cc(OCC(=O)C(C)(C)C)c12	FBA Mtb inh 65 | Mtb FBA inh conf 126 | GDH-TPI counter-2 106
Nc1cc(OC(=O)c2ccco2)nn1S(=O)(=O)c1ccc(F)cc1	FBA Mtb inh 30 | Mtb FBA inh conf active | GDH-TPI counter-2 142
CC1=Nc2ccc(C)c3nc(C)cc(c23)N1c1ccc(C)cc1	FBA Mtb inh 30 | Mtb FBA inh conf 60 | GDH-TPI counter-2 38
COc1cc(/C=N/c2oc(-c3ccccc3)cc2C#N)ccc1O	GDH-TPI counter-1 48, FBA Mtb inh 47 | Mtb FBA inh conf active | GDH-TPI counter-2 active
CCOC(=O)N1CCC(NC(=O)c2ccc3c(c2)N(Cc2ccc(C)cc2)CCS3)CC1	none
FC(F)(F)c1cccc(-c2nc3nc(Cl)c(Cl)nc3[nH]2)c1	GDH-TPI counter-1 36, FBA Mtb inh 31 (no result: CCHF vOTU inh) | Mtb FBA inh conf 35 | GDH-TPI counter-2 42

From PubChem
